# G9a inh: inhibitors of human histone lysine methyltransferase G9a | Q96KQ7 | G9a H3K9 monomethylation, AlphaScreen, 2 h | Potency, µM (highest dose often 102 µM), without a hit: top-dose activity, negative = inhibition, usual class: inhibitors | hit rate 8.8% among 350,000 | AID 504332; note: % is set by controls: 0 for no effect and ±100 for the full control effect; nearly all actives have a fitted effect of over 75% in size
# Target sequence (Q96KQ7 913-1193 limits assumed): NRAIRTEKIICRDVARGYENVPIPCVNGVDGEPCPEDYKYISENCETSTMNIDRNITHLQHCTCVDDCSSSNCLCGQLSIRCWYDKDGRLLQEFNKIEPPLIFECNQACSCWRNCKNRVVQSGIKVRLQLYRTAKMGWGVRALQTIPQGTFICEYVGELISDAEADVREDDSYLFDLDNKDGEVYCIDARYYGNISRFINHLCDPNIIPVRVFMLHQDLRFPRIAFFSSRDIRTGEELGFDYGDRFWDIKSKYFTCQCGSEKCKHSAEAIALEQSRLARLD
#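 G9a (20 nM) preincubated 15 min RT with compounds, then 500 nM biotinylated H3K9 peptide and 20 uM SAM added; 2 h RT reaction. Monomethyl-H3K9 product detected by AlphaScreen with anti-H3K9me1 antibody, streptavidin donor and anti-rabbit IgG acceptor beads.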
# VDR inhibitor: blocks the human vitamin D receptor; AID 504847; hit rate 0.93% among 400,000; VDR-SRC2-3 peptide fluorescence polarization, 2 h; P11473; Potency, µM, for inactives: max response, negative = inhibition, most hits filed as inhibitors; note: % is set by controls: 0 for no effect and ±100 for the full control effect
#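 VDR–SRC2-3 interaction, FP format. Cmpds 23 nl via pintool, brief spin, 2 h ambient incubation.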
# Glioma ERSR ind: inducers of ER stress response in human glioma cells; U87-MG GRP78 promoter luciferase reporter, 16 h; Potency, µM, inactives show at the top dose activation, actives largely listed as activators; hit rate 0.02% among 420,000; note: series mostly up to about 76 µM; % of control where 0% means no effect; nearly all actives have a fitted effect of over 35% in size
#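 Stably transfected U87-MG human glioma cells carrying a GRP78-based luminescent sensor were seeded at 1000 cells/well, pin-dosed with compounds and incubated 16 h. Luciferase reagent was then added, and end-point luminescence was read after 10 min at room temperature.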
# Sfp PPTase inh: blocks B. subtilis Sfp PPTase activity; Q9F4F7; Biochemical Sfp PPTase activity, qHTS; Potency, µM, inactives show largest response in the series, negative = inhibition, usual class: inhibitors; hit rate 3.5% among 310,000; AID 1490;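 note: the enzyme is Sfp with the accession as filed and its product quenches rhodamine fluorescence; 0% = enzyme reaction without inhibitor and -100% = no enzyme wells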
#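 Step 1, compound plus 15 nM Sfp-PPTase, 15 min, room temperature. Step 2, add rhodamine-CoA (5 uM) and BHQ-2-YbbR (12.5 uM). Step 3, read 525/598 nm fluorescence at 0 and 30 min.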
# ALOX12 inh: inhibitors of human 12S-lipoxygenase ALOX12. Potency, µM (series often up to 108 µM), inactives show top-dose activity change, negative = inhibition, usual class: inhibitors. purified 12hLO, xylenol orange hydroperoxide absorbance. hit rate 1.1% among 580,000. P18054; note: % is set by controls: 0 for no effect and ±100 for the full control effect
#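 Hydroperoxide product was detected by ferrous iron/xylenol orange as the 573 to 405 nm absorbance ratio. Arachidonic acid at 40 uM (final) was turned over for 30 min at room temperature by 150 nM human 12hLO, pH 7.0 Hepes buffer, after 15 min compound preincubation.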
# Numbers without * were called inactive; ? = inconclusive; . = no result shown; [ ] = remark or other dose. The full list was thinned out, with hits kept by preference. Calls come from the whole dose curve; as a rule, active = well fitted curve in the direction sought with a large enough effect; inconclusive = small, poorly fitted or top-dose-only effect, or another doubt; inactive = no such curve, though single readings can be large; an effect the other way counts as inactive or inconclusive. Potency is the fitted concentration of half-maximal effect.
SMILES,G9a inh,VDR inhibitor,Glioma ERSR ind,Sfp PPTase inh,ALOX12 inh
COc1cccc(/C=C(\C#N)c2ccc(Cl)cc2)c1OC(C)C,.,.,.,.,13%
Cn1c(=O)c2c(ncn2CCCNC2=NCCC2)n(C)c1=O,.,.,.,.,-36%
O=C(CN1CCCc2ccccc21)N/N=C/c1ccc(F)cc1F,8%[12.7 µM],9%,0%,6%,3%
O=CN1CCc2scc[n+]2-c2ccccc21,?,?,-3%,32µM*,0%
CC1=C(C(=O)OCC2CCCO2)C(c2ccc(C)o2)C2=C(CC(c3ccc(N(C)C)cc3)CC2=O)N1 (stereo not drawn),11µM*,.,.,8%,.
COc1ccc(CCNC(=S)N2CCN(S(=O)(=O)c3cccc(F)c3)CC2)cc1,50µM*,-21%,-2%,.,10%
Cc1ccc(S(=O)(=O)/N=C2/NC(=O)/C(=C/c3cccnc3)S2)cc1,7%,?,6%,2%,-39%
Cn1cnc([N+](=O)[O-])c1SCC(=O)NN,7.1µM*,2%,-5%,56µM*,-17%
Cc1ccc(C(C(=O)NCc2ccco2)N(C(=O)Cn2nnc3ccccc32)c2ccccc2)o1 (stereo not drawn),45µM*,-12%,-5%,-13%,59%
Cc1[nH]c(=S)sc1Cc1ccc(F)cc1,2µM*,1%,-1%,-19%,?
O=C1NCCCCCN(Cc2cn[nH]c2-c2ccccc2)[C@H]2CCC[C@@H]12,.,.,.,.,197%
O=S(=O)(NCc1ccccn1)c1cccc2nsnc12,20µM*,1%,-1%,-16%,32%
CCOC(=O)C1CCN(C(=O)CCC(=O)NNc2nc3ccccc3c3nc(C)nn23)CC1,45µM*,2%,-3%,13%,1%
CC(Sc1ccc2nnc(-c3ccc(F)cc3)n2n1)C(=O)O (stereo not drawn),3.5µM*,?,-1%,-2%,?
O=C(CC(c1cccs1)S(=O)(=O)c1ccccc1)c1ccc(F)cc1 (stereo not drawn),8.9µM*,6%,0%,-2%,-14%
CCCCC(CC)C(=O)Nc1ccccc1F (stereo not drawn),.,.,.,.,7%
CCOC(=O)C1=C(C)C(c2ccc(OC)cc2)NC(=S)N1 (stereo not drawn),-43%[59 µM],28µM*,-8%,8%,0%
CCN(CC(=O)NCc1ccc(Cl)cc1)C(=O)Cn1nc(C(=O)O)c2ccccc2c1=O,.,.,.,.,0%
CCOc1cc(C2C(C#N)=C(N)Oc3n[nH]c(-c4ccncc4)c32)cc([N+](=O)[O-])c1O (stereo not drawn),-23%,-2%,-8%,79µM*,2%
